Bioassay records deposited in PubChem by several laboratories.
CRFBP-R2 agonist: CRF-BP/CRF-R2 complex agonism; HEK293 CRF-R2/CRF-BP, calcium dye fluorescence (FLIPR); percent of saturating CRF peptide response; activation, % at 13.2 µM; 0.46% of 350,000 active;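 active = activation of at least 50%, plus an integration ratio under a set limit after plate pattern correction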
IDE cell inh: inhibits human insulin-degrading enzyme in HEK cells. inhibition, % at 5.59 µM. 0.41% of 320,000 active. AID 434962. FAbetaB cleavage, fluorescence polarization;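 active = percent inhibition above the average of all tested compounds plus 3 SD, set per screening campaign, cut at about 16% in these data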;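 also: IDE supplied by intact live HEK cells; FP after avidin binding of uncleaved biotin substrate so inhibition keeps polarization high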
Target sequence (P14735 whole entry, looked up): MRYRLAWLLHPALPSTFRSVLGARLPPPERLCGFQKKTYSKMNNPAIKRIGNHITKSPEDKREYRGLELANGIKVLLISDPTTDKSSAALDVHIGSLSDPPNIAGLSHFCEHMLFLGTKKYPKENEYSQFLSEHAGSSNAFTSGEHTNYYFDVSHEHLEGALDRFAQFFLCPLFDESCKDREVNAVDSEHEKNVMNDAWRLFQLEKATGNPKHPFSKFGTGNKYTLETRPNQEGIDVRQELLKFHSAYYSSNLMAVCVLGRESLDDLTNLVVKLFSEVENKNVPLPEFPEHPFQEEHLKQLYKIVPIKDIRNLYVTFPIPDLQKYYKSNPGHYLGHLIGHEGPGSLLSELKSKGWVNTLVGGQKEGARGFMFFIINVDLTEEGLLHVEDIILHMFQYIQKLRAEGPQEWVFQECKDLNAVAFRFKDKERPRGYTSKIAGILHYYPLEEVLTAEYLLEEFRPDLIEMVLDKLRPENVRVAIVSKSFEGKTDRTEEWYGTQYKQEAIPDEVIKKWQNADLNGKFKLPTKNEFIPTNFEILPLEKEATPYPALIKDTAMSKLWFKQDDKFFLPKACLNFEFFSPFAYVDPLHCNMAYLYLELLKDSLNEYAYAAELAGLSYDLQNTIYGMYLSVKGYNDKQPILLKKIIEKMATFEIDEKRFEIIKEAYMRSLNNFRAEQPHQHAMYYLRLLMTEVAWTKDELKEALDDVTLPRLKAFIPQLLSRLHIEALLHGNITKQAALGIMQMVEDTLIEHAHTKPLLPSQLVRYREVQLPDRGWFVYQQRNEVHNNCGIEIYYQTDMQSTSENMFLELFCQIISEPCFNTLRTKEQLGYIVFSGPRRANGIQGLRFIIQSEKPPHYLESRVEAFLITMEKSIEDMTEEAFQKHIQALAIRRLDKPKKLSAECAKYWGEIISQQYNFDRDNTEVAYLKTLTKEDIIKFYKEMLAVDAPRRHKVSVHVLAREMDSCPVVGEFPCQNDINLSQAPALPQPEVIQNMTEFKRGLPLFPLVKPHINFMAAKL
HNF4A DNA FP: change in binding of human HNF4 alpha to DNA. P41235. HNF4a-FITC DNA binding, fluorescence polarization, 1 h. activity change, % at 10 µM. 0.3% of 360,000 active. AID 1224865; in the data active = activity change above about 30%, passing the limit was not always enough
IDE cell activ: boosts human insulin-degrading enzyme activity in HEK cells; P14735; FAbeta-B cleavage, fluorescence polarization; 0% vehicle, 100% cell-free pure enzyme wells; activation, % at 5.96 µM; 0.073% of 340,000 active; AID 493087;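 active = activation above the mean of all tested compounds plus 3 SD, set per screening campaign, cut at about 17% in these data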
TPT1 inhibitor: C. albicans TPT1 enzyme inhibition. 0.81% of 300,000 active. recombinant caTPT1, FP RNA substrate dephosphorylation. inhibition, % at 5 µM;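 active = inhibition above the mean of all tested compounds plus 3 SD, set per screening campaign, cut at about 24% in these data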
caTPT1 confirm: confirmation of Candida albicans TPT1 inhibitors. recombinant caTPT1, fluorescence polarization, RNase T1 coupled. shares compounds with TPT1 inhibitor. inhibition, % at 5 µM. 74% of 2,400 active;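 active = inhibition above the primary screen limit, the mean inhibition of all tested compounds plus 3 SD, cut at about 25% in these data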
RNase T1 counter: blocks Aspergillus oryzae RNase T1, a TPT1 counter-screen | shares compounds with TPT1 inhibitor | RNase T1 cleavage, fluorescence polarization, 1536-well | inhibition, % at 5 µM | 83% of 2,400 active | AID 2153;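 active = inhibition above the solvent-only control well mean plus 3 SD, limit set per screening run, cut at about 23% in these data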;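 also: inhibitors block cleavage so intact labeled substrate keeps polarization high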
Each line names hits and unclear results; the compound was inactive in the other large screens (follow-up assays come after a bar, where shown); ! = not confirmed by another sample. This is a sample that favours compounds with a hit; in the whole collection about 1.4% have one here.

C=CCC1CCC/C(=N\NS(=O)(=O)c2ccc(C)cc2)C1 (configuration not stated)	none
Cc1nnc(C)n1/N=C/c1c(O)ccc2ccccc12	none
Nc1c(C(=O)c2ccccc2)sc2snc(SCC(=O)c3ccccc3)c12	TPT1 inhibitor 102 | caTPT1 confirm 71 | RNase T1 counter 77
Cn1c(CN2CCCC2)nc2cc(NC(=O)COc3ccc(Cl)cc3)ccc21	TPT1 inhibitor 60 | caTPT1 confirm inactive | RNase T1 counter inactive
COc1ccc(-c2c(-c3cc(OC)cc(OC)c3)n(C)c3ccc(Br)cc23)cc1	none (no result: TPT1 inhibitor)
CCN1C(=O)/C(=C/c2c(C)nn(C)c2C)SC1=S	TPT1 inhibitor 24.3 | caTPT1 confirm 34.0 | RNase T1 counter 44.6
CC(=O)Nc1ccc(/C=C2/Sc3ccccc3C2=O)cc1	TPT1 inhibitor 44 | caTPT1 confirm 43 | RNase T1 counter 51
CCc1ccc(CN(Cc2cccnc2)C(=O)/C=C/c2ccc(OC)cc2)cc1	HNF4A DNA FP 60.3, TPT1 inhibitor 39.2 | caTPT1 confirm 88.6 | RNase T1 counter 102.2
Oc1[nH]c2ccccc2c1/C=N/c1nccs1	TPT1 inhibitor 36.2 | caTPT1 confirm 34.6 | RNase T1 counter 44.8
Cc1cc(C)c(OCC(=O)NCC(C)(C)N2CCOCC2)c(C)c1	none
c1cc(-c2nnc(-c3ccncc3)o2)ccn1	none
O=C(CN1CCN(S(=O)(=O)c2ccc(F)c(F)c2)CC1)Nc1ccccc1C(=O)NC1CC1	none (no result: TPT1 inhibitor)
COc1cc(NC(=O)c2sc3ncn(CC(=O)N4CCCCC4C)c(=O)c3c2C)cc(OC)c1OC (configuration not stated)	none (no result: IDE cell inh, IDE cell activ, TPT1 inhibitor)
COc1cccc(CN(C(=O)Cn2nnc(-c3ccccc3F)n2)C(C(=O)NC(C)(C)C)c2ccncc2)c1 (configuration not stated)	none
N#C/C(=C/c1ccc(N2CCCCCC2)o1)c1cccc(F)c1	TPT1 inhibitor 160.3 | caTPT1 confirm 176.7 | RNase T1 counter 163.5
O=C(NCc1ccco1)c1[nH]c(C(F)(F)F)nc1-c1ccccc1	none (no result: CRFBP-R2 agonist, IDE cell inh, IDE cell activ, TPT1 inhibitor)
COc1ccc(/C=C/C(=O)NC(=S)Nc2ccc(S(=O)(=O)N=C(N)N)cc2)cc1OC	none
COc1ccc(C2C=C(c3ccccc3)Nc3nnnn32)cc1 (configuration not stated)	none
O=c1[nH]c2ccccc2nc1/C=C/c1ccc(F)cc1	HNF4A DNA FP 44, TPT1 inhibitor 57 | caTPT1 confirm 74 | RNase T1 counter 83
CCCCC(=O)N(C)c1c(C)nc2ccc(C(=O)N3CCN(S(=O)(=O)CC)CC3)cn12	none (no result: CRFBP-R2 agonist, IDE cell inh, IDE cell activ, TPT1 inhibitor)
Cc1cc(NC(=O)C(C)Sc2nc(-c3ccccc3)cc(=O)[nH]2)no1 (configuration not stated)	none
COc1ccc(C=C(c2nc3ccccc3s2)c2nc3ccccc3s2)cc1O	none
CC1=C(C(=O)N(C)C)CC(CC(=O)NC(c2ccccc2)c2ccccc2)C(=O)N1Cc1ccc(F)cc1 (configuration not stated)	none (no result: IDE cell inh, IDE cell activ, TPT1 inhibitor)
Cc1ccc(Nc2nc(-c3ccccc3)c(CC(=O)O)s2)cc1	TPT1 inhibitor 56.5 | caTPT1 confirm inactive | RNase T1 counter 31.2
O=c1[nH]c2ccccc2nc1/C=C(\O)C1CC1	TPT1 inhibitor 27 | caTPT1 confirm inactive | RNase T1 counter inactive
CC(SCc1nc2sc3c(c2c(=O)[nH]1)CCCC3)C(=O)Nc1ccccn1 (configuration not stated)	TPT1 inhibitor 32.5 | caTPT1 confirm 38.8 | RNase T1 counter 50.3
Cc1ccc(CN2CC(N3CCN(CC4CC4)CC3)CS2(=O)=O)cc1 (configuration not stated)	none (no result: CRFBP-R2 agonist, IDE cell inh, IDE cell activ, TPT1 inhibitor)
CNc1ccc(Br)cc(C(=O)/C=C/c2cccc(OC)c2)c1=O	TPT1 inhibitor 42 | caTPT1 confirm 61 | RNase T1 counter 74
O=C(O)CCCN1C(=O)/C(=C/c2ccc(-c3nc4ccccc4s3)o2)SC1=S	HNF4A DNA FP 51, TPT1 inhibitor 48 | caTPT1 confirm 95 | RNase T1 counter 103
CCCCN(CC)S(=O)(=O)c1ccc2c(c1)n(C)c(=O)c(=O)n2C	none
COc1ccccc1/C=c1\sc2nc(-c3ccco3)nn2c1=O	none
Cc1ccc(C2CC(c3cccs3)=NN2C(=O)CSc2nc(=O)n3cc(C)ccc3n2)cc1 (configuration not stated)	none
CC(=O)N1CCc2cc(NC(=O)C3(C)CCN3CCc3ccccc3)ccc21 (configuration not stated)	none (no result: CRFBP-R2 agonist, IDE cell inh, IDE cell activ, TPT1 inhibitor)
O=C(Nc1ccc(S(=O)(=O)Nc2nccs2)cc1)c1ccc(=O)[nH]c1	TPT1 inhibitor 36 | caTPT1 confirm 37 | RNase T1 counter 51
COc1ccc(C)cc1Nc1nc(-c2c[nH]c3ccccc23)cs1	TPT1 inhibitor 31.4 | caTPT1 confirm 26.3 | RNase T1 counter 35.8
CN(C)S(=O)(=O)c1cccc(NC(=S)N/N=C/c2cc(Br)ccc2O)c1	TPT1 inhibitor 25.1 | caTPT1 confirm 53.2 | RNase T1 counter 59.3
Cc1ccsc1C(=O)N1CCC1(C)C(=O)NS(=O)(=O)c1cccc(F)c1 (configuration not stated)	none (no result: CRFBP-R2 agonist, IDE cell inh, IDE cell activ, TPT1 inhibitor)
Cc1c(Cc2ccccc2)c(=O)[nH]c(=O)n1C	none (no result: IDE cell inh, TPT1 inhibitor)
Cc1ccc2nc(CCl)[n+]([O-])c(-c3ccccc3)c2c1	none
CNc1ccc(Br)cc(C(=O)/C=C/c2ccc(OC)cc2OC)c1=O	TPT1 inhibitor 54 | caTPT1 confirm 76 | RNase T1 counter 84
C/C(=N/Nc1ccc([N+](=O)[O-])cc1)c1ccc(C)cc1C	TPT1 inhibitor 26.0 | caTPT1 confirm 35.9 | RNase T1 counter 46.7
Cn1nc(C(=O)N2CCN(c3ccc([N+](=O)[O-])cc3)CC2)c2c1-c1ccccc1S(=O)(=O)C2	none
O=[N+]([O-])c1ccc(N/N=C\c2ccccc2OCc2ccccc2)cc1	TPT1 inhibitor 85.3 | caTPT1 confirm 101.3 | RNase T1 counter 107.8
Cc1ccc2nc(Cl)c(/C=N/Nc3ccc(C(=O)O)cc3)cc2c1	TPT1 inhibitor 29.9 | caTPT1 confirm 36.1 | RNase T1 counter 47.0
COC(=O)c1ccc(C(=O)OC)c(NC(=O)C2CCCO2)c1 (configuration not stated)	none
COc1ccc(CCN(C)S(=O)(=O)c2cn(C)c(=O)n(C)c2=O)cc1OC	none (no result: TPT1 inhibitor)
COc1ccc(/C=C2\Oc3cc(OCC(=O)N4CCC[C@H]4C(=O)O)ccc3C2=O)c(OC)c1	TPT1 inhibitor 35 | caTPT1 confirm 81 | RNase T1 counter 91
CCN(CC)c1ccc(NC(=O)Cn2c(C(C)NC(=O)c3ccccc3)nc3ccccc32)cc1 (configuration not stated)	TPT1 inhibitor 52.7 | caTPT1 confirm inactive | RNase T1 counter inactive
COc1ccc(/C=N/Nc2ccc([N+](=O)[O-])cc2)cc1Cn1cc([N+](=O)[O-])cn1	TPT1 inhibitor 107.8 | caTPT1 confirm 82.6 | RNase T1 counter 91.5
Cc1c(N=C2Nc3cccc4cccc2c34)c(=O)n(-c2ccccc2)n1C	HNF4A DNA FP 42.6!, TPT1 inhibitor 87.8 | caTPT1 confirm 108.5 | RNase T1 counter 113.6
